CASP6 VEID inh: human caspase-6 inhibitors, primary screen, biochemical, VEID-R110 fluorescence, single point, set 2; purified caspase-6, Z-VEID-R110 cleavage fluorescence; inhibition, % at 12.5 µM; 350,000 compounds, 0.53% hits;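 active means mean inhibition across replicates at least about 35%, with every replicate also reaching that limit, limit read from the data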;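 further: 0% = median of neutral control wells and 100% = no fluorescence left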
UHRF1 MBD2 ctr: UHRF1 methylated DNA binding inhibitors, primary screen, counter-screen for MBD2 inhibitor project, biochemical, TR-FRET, human UHRF1, single concentration; E3 ubiquitin-protein ligase UHRF1 (Homo sapiens), Q96T88; UHRF1 binding to methylated oligo; inhibition, % at 4.4 µM; 370,000 compounds, 0.75% hits; in the data active means inhibition above about 21%;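 further: UHRF1 SRA domain binding a hemimethylated CpG hairpin DNA probe; 0% = median of test compound wells and 100% = reference inhibitor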
MBD2 inh: inhibitors of MBD2 binding to methylated DNA, primary screen, biochemical, TR-FRET, DNA-binding domain, human; MBD2 binding to methylated oligonucleotide; inhibition, % at 4.4 µM; 370,000 compounds, 0.31% hits; AID 686964, 2013; in the data active means inhibition above about 13%
Target sequence (Q9UBB5 whole entry, looked up, the tested form may be a part): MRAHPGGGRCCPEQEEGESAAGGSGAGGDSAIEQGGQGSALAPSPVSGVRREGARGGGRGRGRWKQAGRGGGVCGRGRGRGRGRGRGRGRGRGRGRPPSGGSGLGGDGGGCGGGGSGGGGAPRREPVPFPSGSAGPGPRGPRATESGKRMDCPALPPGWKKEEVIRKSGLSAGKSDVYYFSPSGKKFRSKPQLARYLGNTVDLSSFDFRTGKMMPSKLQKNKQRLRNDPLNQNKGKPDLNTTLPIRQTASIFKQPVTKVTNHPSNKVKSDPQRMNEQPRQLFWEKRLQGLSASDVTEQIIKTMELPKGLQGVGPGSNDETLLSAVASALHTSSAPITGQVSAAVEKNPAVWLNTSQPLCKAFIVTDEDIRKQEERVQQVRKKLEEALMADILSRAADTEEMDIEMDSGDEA
LEDGF integ inh: blockers of LEDGF/p75-dependent integrase strand transfer – biochemical, TR-FRET, high throughput, primary screen | HIV-1 integrase (with human LEDGF/p75) | TR-FRET IN-LEDGF/p75 DNA integration, Eu/Cy5 | inhibition, % at 3.7 µM | 370,000 compounds, 0.64% hits;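 active means inhibition above the screen-wide mean plus 3 SD, cut at about 13% in these data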;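 further: signal is the Cy5 over europium emission ratio at 671 and 618 nm; 0% = plate median of compound wells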
* hit, by the source's call; . = no result given. Most compounds without a hit are left out; they make up all but 1.4% or so of the library.

SMILES	CASP6 VEID inh	UHRF1 MBD2 ctr	MBD2 inh	LEDGF integ inh
COc1ccc(Cc2c(-c3ccc(OC)c(OC)c3)nc3ccc(C)cn23)c(C)c1	0	24*	7	-1
O=C(Cn1cnc2c(NCc3ccccc3)ncnc21)NCc1ccc2[nH]ccc2c1	-2	24*	6	-1
CCOC(=O)c1cccc(N2C(=O)Nc3ccccc3N2O)c1	.	23*	3	1
N=c1n(CC(=O)c2cccs2)c2ccccc2n1Cc1ccccc1	-2	25*	0	-4
CCN1[C@H](C(=O)N(C)C)[C@@H](CO)[C@@H]2Cn3c(ccc(-c4cccc(OC)c4)c3=O)[C@@H]21	-5	.	.	.
C[C@H](CO)N1C[C@H](C)[C@H](CN(C)S(=O)(=O)c2ccc(Cl)cc2)Oc2c(NS(=O)(=O)c3ccc(F)cc3)cccc2C1=O	-2	.	.	.
Cc1ccc(C)c(SCC(=O)OCC(=O)c2ccco2)c1	54*	12	4	4
Cc1ccc(CN2CCC[C@]3(N[C@H](c4ccc(C)cc4)[C@@H]4C(=O)N(Cc5ccccc5)C(=O)[C@@H]43)C2=O)cc1	10	22*	0	6
Cc1cc(N2CCCC2)nc2ccc(NC(=S)NCCCN3CCC(C)CC3)cc12	-47	22*	8	0
COc1ccc2c(c1)C(c1ccc(C)o1)=NNC(c1ccccc1)=N2	0	-3	-4	-5
Cc1coc2cc3oc(=O)c(CCC(=O)NCC(=O)O)c(C)c3cc12	0	0	0	2
CC(C)CC(=O)NCCCCc1ccccc1	1	21*	-2	3
O=C(NCC[C@H]1CC[C@H](NC(=O)c2ccccc2F)[C@H](CO)O1)c1ccc2c(c1)OCO2	0	.	.	.
O=C1NC(=Nc2ccccc2Cl)S/C1=C\c1cccc([N+](=O)[O-])c1O	39*	-4	-6	9
COc1ccc(C#Cc2cccc(-c3nc(C(=O)N[C@@H]4CCN(Cc5ccccc5)C4)cc4c3[C@@H](CCO)N(S(=O)C(C)(C)C)C4)c2)cc1OC (some centres not stated)	3	.	.	.
CSCc1c(C(=O)OCC(=O)c2ccc[nH]2)oc2ccccc12	5	19	12	19*
C[C@H](CO)N1C[C@H](C)[C@H](CN(C)S(=O)(=O)c2ccccc2)OCCCC[C@H](C)Oc2ccc(NC(=O)c3ccccc3)cc2C1=O	-1	.	.	.
COc1ccc(S(=O)(=O)Nc2ccc3c(c2)CC(=O)N([C@@H](C)CO)C[C@H](C)[C@@H](CN(C)Cc2ccc(-c4ccccc4)cc2)O3)cc1	-1	.	.	.
O=C(O)Cn1c(=O)n(Cc2ccccc2)c2ccccc21	-5	28*	-1	0
CN(CC(=O)Nc1cccc2ccccc12)C(=O)c1ccc(F)cc1F	-2	29*	3	0
CCOC(=O)C1=C(O)/C(=C/c2ccc(OCC(=O)O)c(OC)c2)SC1=Nc1ccc(OCC)cc1	37*	3	-2	2
CCC1(C)Cc2c(sc(NC(=S)NC(=O)c3ccccc3)c2C#N)CO1 (configuration not stated)	5	1	3	-2
CCOc1ccc(Nc2nc(Cc3nnc(SCC(=O)NCC4CCCO4)n3C)cs2)cc1 (configuration not stated)	37*	3	-5	-6
CC(=O)N1CCOc2ccc(S(=O)(=O)NCc3ccc(F)cc3)cc21	40*	3	0	3
O=C(O)c1ccc2c(c1)[C@@H]1C=CC[C@@H]1[C@H](c1ccccn1)N2	.	98*	91*	95*
SMILES	CASP6 VEID inh	UHRF1 MBD2 ctr	MBD2 inh	LEDGF integ inh
CCNC(=O)Nc1ccc2c(c1)C(=O)N(C)[C@H]1CC[C@@H](CC(=O)NCC3CCCCC3)O[C@H]1CO2	-1	.	.	.
O=S(=O)(O)c1cc(O)c2ccc(Nc3ccccc3)cc2c1	95*	64*	36*	32*
CSCCC(NC(=O)COc1ccccc1)C(=O)N(C)CC(=O)Nc1c(C)cccc1C (configuration not stated)	42*	0	-1	0
COc1ccc(S(=O)(=O)N(C)C[C@@H]2OCCCC[C@@H](C)Oc3ccc(NS(=O)(=O)c4cccs4)cc3C(=O)N([C@@H](C)CO)C[C@H]2C)cc1	-2	.	.	.
C[C@H]1CN([C@@H](C)CO)C(=O)Cc2cc(NC(=O)CCC(F)(F)F)ccc2O[C@@H]1CN(C)S(=O)(=O)c1ccc(Cl)cc1	-2	.	.	.
Cc1ccc2nc(-c3ccc(O)c(O)c3)cn2c1	38*	1	-2	23*
COc1ccc(-c2ccnc3nc(-n4cccc4)nn23)cc1	.	-1	-3	3
Cc1cc(C)c2nc(NNC(=O)c3ccc(S(=O)(=O)N4CCCC(C)C4)cc3)sc2c1 (configuration not stated)	1	-2	1	10
COc1ccc2[nH]c3c(c2c1)CCN1C(=O)C(CC(=O)NCc2ccc(OC)c(OC)c2)C[C@H](C(=O)N2CCOCC2)[C@@]31C (some centres not stated)	0	0	-2	6
O=C(NCc1ccc(F)cc1)[C@@H]1[C@@H](CO)[C@@H]2Cn3c(cccc3=O)[C@@H]2N1CC1CC1	1	.	.	.
O=C(N/N=C/c1cc(Br)c(O)c(Br)c1O)c1cccnc1	40*	-4	-6	-1
O=C(C[C@H]1CC[C@@H](NC(=O)C2CCC2)[C@@H](CO)O1)Nc1nccs1	2	.	.	.
CCc1nc(Sc2nnnn2-c2ccccc2)c2c3c(sc2n1)CCCC3	-3	42*	2	-5
COc1ccccc1C(=O)Nc1ccc2c(c1)OC[C@@H](C)NC[C@@H](C)[C@@H](OC)CN(C)C2=O	0	.	.	.
C[C@H](O)C#Cc1cnc2c(c1)C(=O)N([C@@H](C)CO)C[C@H](C)[C@@H](CN(C)C(=O)Cc1ccccn1)O2	-1	.	.	.
O=C1CCC/C=C\C[C@@H](CC(=O)N(CCO)Cc2ccccc2)C(=O)N[C@H](c2ccccc2)CO1	-3	22*	5	2
Cc1ccc(NC(=O)CN2C(=O)N/C(=C/c3cccn3-c3ccc(C(=O)O)cc3)C2=O)cc1	.	102*	72*	57*
C/C(=N\Nc1ccc(Cl)c(C(=O)O)c1)c1ccc[nH]1	1	23*	5	7
CCc1ccccc1NC(=O)CSc1ccsc1[N+](=O)[O-]	.	-3	-5	2
COCC(=O)Nc1ccc2c(c1)C(=O)N(C)C[C@H](OC)[C@H](C)CN(Cc1ccccn1)[C@H](C)CO2	-1	.	.	.
Cc1ccc(S(=O)(=O)N2CCCCC2)cc1NC(=O)c1cc(F)c(F)c(F)c1F	-1	22*	10	2
COC(=O)c1c(C)oc2c1cc(NS(=O)(=O)c1ccc(C(=O)O)cc1)c1ccccc12	42*	1	5	4
C[C@@H]1CN([C@@H](C)CO)C(=O)c2cccc(NS(=O)(=O)c3cccs3)c2O[C@@H]1CN(C)S(=O)(=O)c1cccs1	2	.	.	.
Cc1nc2cc(C(=O)NCCN3CCOCC3)ccc2n1-c1ccc(F)cc1F	.	-1	3	-5
Cc1cccc[n+]1CC(=O)c1ccc(Cl)cc1	-9	0	0	0
COc1ccc(CNC(=O)C[C@H]2C[C@H](C(=O)N3CCCCC3)[C@@]3(C)c4[nH]c5ccc(Cl)cc5c4CCN3C2=O)cc1OC	4	21*	11	-4
O=C1O[C@@H](c2ccccc2)[C@@H](c2ccccc2)N2[C@@H](c3ccccc3OCCO)[C@]3(C(=O)Nc4ccccc43)[C@@H](C(=O)O)[C@H]12	36*	.	.	.
O=C(C[C@@H]1C[C@@H]2c3cc(NS(=O)(=O)c4ccc(F)cc4)ccc3O[C@@H]2[C@H](CO)O1)NCc1ccc(Oc2ccccc2)cc1	-1	23*	10	2
O=C1C2C3C=CC(CC3)C2C(=O)N1c1nccs1 (configuration not stated)	67*	21*	6	0
